Compound activity as filed in PubChem.
Most compounds without a hit are left out; they make up all but 3.7% or so of the library.
FadD28 binding: M. tuberculosis FadD28 bisubstrate binding inhibition | inhibition, % at 12.5 µM | FadD28 bisubstrate probe binding, fluorescence polarization | 0.22% of 360,000 active | AID 588549; in the data active = inhibition above about 8.5%, passing the limit was not always enough
Rv3671c inh: inhibits the M. tuberculosis serine protease Rv3671c; P9WHR9; inhibition, % at 5.96 µM; 0.048% of 320,000 active; in the data active = inhibition above about 38%;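 note: extracellular domain of Rv3671c used as enzyme; 0% = enzyme with DMSO and 100% = no enzyme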
Mtb bLac sens: beta-lactam sensitization of Mtb H37Rv. M. tuberculosis H37Rv growth with meropenem, percent inhibition. inhibition, % at 25 µM. 0.27% of 330,000 active. AID 434955; call rule not given here;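 note: growth measured after seven days incubation then overnight dye step; 0% = bacteria only wells and 100% = bacteria with antibiotic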
Mtb FBA inh: inhibitors of M. tuberculosis fructose-bisphosphate aldolase; P9WQA3; purified M. tuberculosis FBA, fluorescence read-out; inhibition, % at 1 µM; 2.3% of 360,000 active; AID 588726;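 note: 0% = vehicle and 100% = reference inhibitor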
Target sequence (P9WQA3 whole entry, looked up): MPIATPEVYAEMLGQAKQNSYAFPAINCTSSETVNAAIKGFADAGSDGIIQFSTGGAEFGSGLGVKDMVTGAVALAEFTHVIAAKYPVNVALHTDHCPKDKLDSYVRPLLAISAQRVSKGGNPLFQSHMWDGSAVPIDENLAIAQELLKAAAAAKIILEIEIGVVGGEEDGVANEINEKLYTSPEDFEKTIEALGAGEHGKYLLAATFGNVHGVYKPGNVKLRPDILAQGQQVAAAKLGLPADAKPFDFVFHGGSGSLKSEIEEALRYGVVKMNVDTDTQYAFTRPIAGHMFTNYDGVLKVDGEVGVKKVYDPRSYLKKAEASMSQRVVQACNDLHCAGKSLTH
GDH-TPI counter-1: counter-screen for M. tuberculosis FBA inhibitors: GDH-TPI coupled enzymes. GDH-TPI coupled enzyme counterscreen, NADH absorbance. inhibition, % at 4.8 µM. 1.2% of 360,000 active; in the data active = inhibition above about 30%;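 note: 0% = DMSO wells and 100% = wells lacking the enzyme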
Mtb UGM inh: inhibitors of M. tuberculosis UDP-galactopyranose mutase; purified UGM, fluorescence polarization probe displacement; inhibition, % at 10 µM; 0.06% of 320,000 active; in the data active = inhibition above about 10%, passing the limit was not always enough
Target sequence (P9WIQ1 whole entry, looked up): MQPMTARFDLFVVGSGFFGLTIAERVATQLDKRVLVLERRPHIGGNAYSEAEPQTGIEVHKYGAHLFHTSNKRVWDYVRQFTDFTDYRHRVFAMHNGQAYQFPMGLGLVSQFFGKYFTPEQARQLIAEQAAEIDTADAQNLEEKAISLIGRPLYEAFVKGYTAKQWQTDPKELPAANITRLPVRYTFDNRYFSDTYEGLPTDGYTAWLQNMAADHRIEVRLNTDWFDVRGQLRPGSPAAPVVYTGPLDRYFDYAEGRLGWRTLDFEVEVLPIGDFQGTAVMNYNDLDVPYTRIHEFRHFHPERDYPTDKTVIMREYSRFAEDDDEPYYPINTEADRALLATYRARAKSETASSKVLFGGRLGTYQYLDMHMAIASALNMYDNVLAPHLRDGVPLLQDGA
Mtb FBA confirm: Mtb FBA inhibition, confirmed. 78% of 5,600 active. inhibition, % at 1 µM. shares compounds with Mtb FBA inh. purified M. tuberculosis FBA, fluorescence read-out;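 note: 0% = vehicle wells and 100% = reference inhibitor wells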
GDH-TPI counter-2: counter-screen for M. tuberculosis FBA inhibitors: GDH-TPI coupled enzyme inhibition | shares compounds with Mtb FBA inh | inhibition, % at 1 µM | 81% of 5,600 active | AID 652141 | GDH-TPI coupled enzyme counterscreen, fluorescence; in the data active = inhibition above about 10%
Numbers without * were called inactive; nt = not tested or not shown; + = active, no number. Cut-off read from the data, not from the text of the source, unless noted: active = inhibition above about 27%; inactive = the rest.

SMILES | FadD28 binding | Rv3671c inh | Mtb bLac sens | Mtb FBA inh | GDH-TPI counter-1 | Mtb UGM inh | Mtb FBA confirm | GDH-TPI counter-2
CCOC(=O)c1nn(-c2ccc3c(c2)OCCO3)cc1O | -0.2 | 2.9 | 84.1 | 30.8* | 3.8 | 1.6 | 92.8* | 64.8*
CCCc1cc(=O)n2c(nc3ccccc32)[nH]1 | -0.5 | -2.3 | -3.3 | 47.2* | 13.8 | 1.3 | 4.1 | -5.0
CC1(C(=O)Nc2ccc3c(c2)OCO3)Cc2c(-c3ccccc3)ccnc2O1 (stereo not drawn) | 0.4 | nt | nt | -0.4 | 7.1 | nt | nt | nt
N=c1c(S(=O)(=O)c2ccc(F)cc2)cc2c(=O)n3ccccc3nc2n1CC1CCCO1 (stereo not drawn) | 0.6 | -0.1 | -2.6 | 83.6* | 6.6 | 2.1 | 96.9* | 79.4*
Cn1nc(-c2ccccc2)c2cc(C(=O)O)sc21 | -2.9 | -3.1 | -2.5 | 48.8* | 7.9 | 2.5 | 1.2 | 0.5
N#C/C(=C\c1ccc(N2CCOCC2)cc1)c1ccccc1 | -1.0 | -1.5 | 47.5 | 4.2 | 29.0 | 1.6 | nt | nt
O=C1CCC(C(=O)N2CCN(c3cnccn3)CC2)CN1CCc1ccc(Cl)cc1 (stereo not drawn) | -2.0 | nt | nt | 7.3 | 0.0 | nt | nt | nt
CC1(C)CN(C(=S)Nc2ccc(F)cc2F)C1=O | nt | 5.5 | 8.2 | 0.5 | 2.1 | 0.0 | nt | nt
COc1cccc(N2CC(O)=C(c3nc4ccccc4c(=O)[nH]3)C2=N)c1 | -2.3 | -10.4 | -4.5 | 77.4* | 33.3* | 0.9 | 51.0* | 50.2*
CCc1nnc(NC(=O)Cc2ccc(OC)cc2)s1 | 0.3 | -4.1 | 0.4 | 1.6 | 2.3 | 1.6 | nt | nt
COc1ccc(CCNC(=O)c2ccc3c(c2)N(Cc2ccccc2)CCS3)cc1OC | -2.6 | -3.3 | 0.1 | 64.2* | 10.0 | 3.3 | 100.2* | 82.9*
CC1(C(=O)N2CCCCC2)CCN1C(=O)C1(c2ccccc2)CC1 (stereo not drawn) | -1.6 | nt | nt | -1.6 | 1.8 | nt | nt | nt
CN1CCc2c(sc3c2C(=O)NC(c2cccs2)N3)C1 (stereo not drawn) | 1.3 | -14.6 | 3.1 | 25.9 | 14.7 | 1.7 | nt | nt
CC(NC(=O)C1CCCN1C(=O)c1cccs1)c1ccc(Cl)cc1Cl (stereo not drawn) | 0.6 | nt | nt | -3.4 | 8.0 | nt | nt | nt
O=C(O)CCc1ccc(-c2ccc(F)cc2)n1CC1CCCO1 (stereo not drawn) | -1.0 | 6.5 | 8.5 | 18.4 | -3.8 | -0.3 | nt | nt
CCc1ccn2cc(-c3ccc4c(c3)OCO4)nc2c1 | -1.3 | 2.6 | 0.0 | 91.3* | 12.6 | 1.1 | 64.9* | 43.2*
Cc1ccc(CNC(=O)C2C3C=CC4(CN(Cc5cccnc5)C(=O)C24)O3)cc1 (stereo not drawn) | -0.8 | 5.9 | -7.9 | 67.9* | 2.0 | -0.7 | 8.7 | -2.5
Cc1nn(C)cc1/C=C1\SC(=S)NC1=O | 0.3 | -5.5 | 6.9 | 0.3 | 12.0 | 0.4 | nt | nt
COc1ccc(-c2cc3nc(-c4ccccc4)cc(N4CCN(C(C)=O)CC4)n3n2)cc1 | -4.5 | nt | nt | 69.7* | 20.6 | nt | 2.3 | 1.4
C=CCN1C(=O)/C(=C/N(C)C)S/C1=N\S(=O)(=O)c1cccs1 | -1.9 | nt | nt | -5.5 | 30.4 | nt | nt | nt
CCCNC(=O)c1oc2ccc3c(c2c1C)C=CC(C)(C)O3 | -2.9 | -7.4 | 90.7 | 16.0 | 3.8 | -0.9 | nt | nt
Cc1cc(NC(=O)c2coc(=O)c(Br)c2)ccc1C(C)C | -1.5 | -1.5 | -0.5 | 49.4* | 12.5 | 2.9 | + | +
COc1ccc(S(=O)(=O)NC(=O)C2(C)CCN2C(=O)Cc2cc(F)ccc2F)cc1 (stereo not drawn) | -1.0 | nt | nt | -1.2 | -0.9 | nt | nt | nt
O=C(c1cccc(Br)c1)N1CCN(c2ccc(N3CCOCC3)nn2)CC1 | 1.2 | 1.9 | -8.4 | 11.2 | 2.5 | 1.5 | nt | nt
Cc1ccc(C(=O)CC(c2cccs2)S(=O)(=O)c2ccc(C)cc2)cc1 (stereo not drawn) | -2.9 | -6.7 | 7.1 | 101.5* | 2.2 | 0.6 | 61.2* | 28.9*
SMILES | FadD28 binding | Rv3671c inh | Mtb bLac sens | Mtb FBA inh | GDH-TPI counter-1 | Mtb UGM inh | Mtb FBA confirm | GDH-TPI counter-2
CCCC(=O)N=C1SC2CS(=O)(=O)CC2N1c1ccc(-c2nc3ccc(C)cc3s2)cc1 (stereo not drawn) | -3.6 | -6.5 | 2.9 | 53.2* | 16.3 | -1.3 | 140.6* | 103.0*
Cc1cc(-c2ccccc2)n2ncc(C#N)c2n1 | -1.1 | -0.5 | -5.0 | 55.1* | 24.5 | 5.2 | -1.6 | -6.5
Oc1ccc(Br)cc1/C=N/n1c(-c2ccccc2)n[nH]c1=S | 1.7 | 8.1 | -14.4 | 1.3 | -1.5 | 3.0 | nt | nt
CN1CCN(C(=O)c2ccc(Cc3cn(C)c4ccccc34)nc2)CC1 | -4.8 | nt | nt | 3.5 | 9.3 | nt | nt | nt
Cc1cc(OCc2cn3cccnc3n2)ccc1Cl | -1.5 | 5.0 | -3.2 | 8.3 | 6.4 | 2.4 | nt | nt
CN(c1ccccc1)S(=O)(=O)c1cc(C(=O)Nc2ccccc2N2CCOCC2)ccc1Cl | -2.2 | nt | nt | 1.7 | 6.9 | nt | nt | nt
CCS(=O)(=O)NCCc1csc(-c2ccc(OC)c(OC)c2)n1 | -1.0 | -2.4 | -2.2 | 54.6* | 11.6 | -3.3 | -2.7 | -5.0
CCN1CCSc2ccc(C(=O)NCc3ccccc3Br)cc21 | 2.4 | 5.9 | -6.2 | 59.2* | 14.8 | 0.8 | 0.8 | -1.9
NC1=NC(c2ccccc2)CC(=O)N1 (stereo not drawn) | -0.4 | nt | nt | 0.8 | 7.8 | nt | nt | nt
N#C/C(=C\c1cccs1)Sc1nc2ccccc2s1 | -4.2 | -2.8 | -9.7 | 101.0* | 9.5 | 1.0 | 9.9 | -0.6
O=C1c2cccc(-c3ccc(C(F)(F)F)cc3)c2C2CC=CCN12 (stereo not drawn) | -2.1 | nt | nt | -0.9 | nt | nt | nt | nt
CCc1ccc(/C=C(/C#N)C(N)=S)s1 | -0.3 | 1.1 | -7.3 | 3.7 | 3.8 | 2.8 | nt | nt
CC(C)[C@H](NC(=O)c1cccc(CN(Cc2ccccc2)C(=O)c2ccccc2)c1)C(=O)O | -2.1 | 5.5 | -2.7 | 2.0 | 3.4 | 0.6 | nt | nt
CC(=O)Nc1cc(-c2cccc(F)c2)cn2c(-c3ccc(S(C)(=O)=O)cc3)cnc12 | -2.0 | nt | nt | 70.7* | 12.9 | nt | + | +
COc1ccc(C(=O)N/N=C/c2cc3ccccc3[nH]c2=O)cc1 | -4.5 | 21.2 | 11.9 | 39.7* | 50.0* | 0.5 | 126.5* | 106.5*
CCc1cc2c(=O)c(-c3nc4ccccc4n3C)c(COCC(=O)O)oc2cc1O | -4.7 | 2.8 | 8.9 | -1.8 | 19.6 | -2.0 | nt | nt
COC(=O)C1=CN(Cc2ccc(OC)c(OC)c2)C=C(C(=O)OC)C1c1ccc(F)cc1 | -1.9 | 1.7 | -23.7 | 96.8* | 23.6 | -0.6 | + | 142.1*
